Y pestis TopoI: Y. pestis Topo-I inhibition via cleavage products | Y. pestis Topo-I cleavage product accumulation, plate reader | activity, % at 10 µM | 360,000 compounds, 0.064% hits | AID 504884; in the data active = activity above about 50%, passing the limit was not always enough; inconclusive = no clear call, values can overlap the other calls
DUSP3 inh: inhibitors of human VHR1 phosphatase (DUSP3); P51452; recombinant VHR phosphatase, pNPP absorbance; inhibition, % at 13.3 µM; 290,000 compounds, 0.52% hits; AID 1654; in the data active = inhibition above about 50%
BioA inh: blocks M. tuberculosis BioA enzyme activity; purified M. tuberculosis BioA enzyme, plate reader; inhibition, % at 9.99 µM; 360,000 compounds, 0.096% hits; AID 602481; in the data active = inhibition above about 40%; inconclusive = no clear call, values can overlap the other calls
TcdB GH inh: TcdB glycohydrolase inhibition; inhibition, % at 9.99 µM; AID 652162; P18177; TcdB glycohydrolase enzymatic assay, plate reader; 350,000 compounds, 0.24% hits; in the data active = inhibition above about 10%
BH1578 lux ind: quorum light induction in luxS cqsA deficient V. cholerae. V. cholerae BH1578 lux reporter, luminescence, 6 h. activation, % at 18.7 µM. 350,000 compounds, 0.16% hits; in the data active = activation mostly above about 9.7%, no sharp cut-off; inconclusive = no clear call, values can overlap the other calls; inactive = mostly below about 3.7%
PfHsp40 rescue: restores yeast growth despite PfHsp40 toxicity. growth rescue, % at 12.5 µM. 340,000 compounds, 0.68% hits. S. cerevisiae expressing PfHsp40, growth rescue, ATP luminescence; in the data active = growth rescue above about 28%, passing the limit was not always enough; inconclusive = no clear call, values can overlap the other calls;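 also: yeast W303a lacking pdr1 and pdr3 grown in galactose medium; growth measured after three days at 30 °C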
* hit, by the source's call; i = inactive; u = inconclusive; x = no result given. Rows were chosen to be rich in hits. Some 1.2% of all compounds tested hit in one or more screens of this group.

SMILES | Y pestis TopoI | DUSP3 inh | BioA inh | TcdB GH inh | BH1578 lux ind | PfHsp40 rescue
COc1ccccc1-c1cnc2c(c1)C(=O)N([C@@H](C)CO)C[C@@H](C)[C@H](CN(C)C)O2 | x | x | -4.1 | 0.3 | x | x
Cc1ccc(O)c(C2=NNC(c3ccc(Cl)cc3)C2)c1 (stereo not drawn) | -7.9 | -4.9 | -0.5 | 0.3 | i | u
CC(=O)COc1ccc2c(-c3ccccc3)cc(=O)oc2c1C | 3.3 | -11.6 | 11.7 | 0.6 | -0.3 | 2.6
CCn1cc(C(=O)O)c(=O)c2cc(F)c(N3CCN(C(=O)Nc4ccccc4)CC3)cc21 | 3.9 | -4.1 | x | x | -0.3 | -0.4
NC(=O)C1CCN(C(=O)c2ccc3c(=O)n(Cc4ccco4)c(SCC(=O)c4ccccc4)nc3c2)CC1 | 23.4 | 14.1 | 0.9 | 0.7 | -0.2 | 0.3
CC(C)Oc1ccc(CNC(=O)C2CCN(C(=O)N3CCOc4ccccc43)CC2)cc1 | 27.8 | 5.5 | -1.9 | 0.6 | -0.2 | 1.0
CC(=O)Nc1ccc(Oc2nc(-c3ccccn3)nc3ccccc23)cc1 | -1.2 | -18.6 | x | 28.2* | -0.4 | -0.8
CCCNC(=O)[C@H]1[C@H](CO)[C@H]2Cn3c(ccc(/C=C/c4ccccc4)c3=O)[C@H]2N1CC1CC1 | x | x | 12.3 | 1.1 | x | x
CCC(=O)NC(c1cc(Cl)c2cccnc2c1O)C(C)C (stereo not drawn) | 4.9 | x | -0.4 | -1.1 | i | 247.2*
COc1cccc(C2NC(=S)NC3=C2CCc2ccccc23)c1 (stereo not drawn) | 10.9 | 4.6 | x | -4.1 | -0.2 | 173.0*
O=C(Nc1scc(-c2ccccc2)c1C(=O)O)c1ccccc1Cl | -4.2 | 10.4 | 0.7 | -0.8 | i | 0.6
O=C(NC(=S)NC1CCCCCC1)c1cncc(Br)c1 | 9.7 | -11.2 | x | x | -0.1 | 33.2*
O=Cc1ccc(-c2ccc(F)cc2)o1 | -0.7 | 7.8 | -0.8 | -0.3 | -0.6 | -0.8
O=C(N/N=C/c1c(O)ccc2ccccc12)c1ccc(Br)o1 | -3.6 | 57.1* | -2.2 | 0.3 | -0.3 | -0.2
CC1CC(C)(C)CC(=O)C1C(=O)c1ccccc1 (stereo not drawn) | 9.1 | x | -0.6 | -4.4 | i | -0.7
CC(NC(=O)c1ccc([N+](=O)[O-])o1)C12CC3CC(CC(C3)C1)C2 (stereo not drawn) | 2.8 | -2.7 | -0.5 | 0.2 | -0.2 | -1.4
Cc1cc(C)n(-c2ccccc2[N+](=O)[O-])n1 | -0.5 | 22.0 | x | 0.5 | i | -0.8
COc1ccc(CNC(=O)C2CCN(C(=O)N3CCOc4ccc(C)cc43)CC2)cc1 | 20.3 | 50.8* | -0.7 | x | x | -0.4
COc1ccccc1C(=O)NCCC(=O)N1CC=C(c2ccccc2)CC1 | 131.8* | x | 19.6 | 1.7 | i | 1.4
O=C(COc1cccc2c1CCN(Cc1ccccc1F)C2=O)N1CCCCC1 | 13.6 | 51.8* | x | 1.1 | -1.3 | 0.4
O=C(O)CCn1c(=S)oc2ccccc21 | 1.5 | 13.2 | 3.6 | x | i | -0.9
Cc1cc(Cl)ccc1NC(=S)NC(C)(C)C | 3.2 | 12.5 | x | -1.6 | 2.7 | 0.5
COc1ccc(C(=O)NC(C)c2nnc(SCC(=O)NC3CCCC3)n2C)cc1 (stereo not drawn) | 5.6 | 52.9* | -0.3 | 0.5 | -0.3 | 1.1
C=CCn1c(SCC(=O)c2c(N)n(C)c(=O)n(C)c2=O)nc2sc(C)c(C)c2c1=O | -0.9 | 10.4 | -2.2 | x | -0.6 | -0.8
Cc1cccc(NC(=O)c2ccc(N3CCOCC3)c([N+](=O)[O-])c2)n1 | 4.6 | 17.5 | -1.8 | 13.1* | -1.1 | -0.5
SMILES | Y pestis TopoI | DUSP3 inh | BioA inh | TcdB GH inh | BH1578 lux ind | PfHsp40 rescue
CCc1ccc2c(c1)C1(NN=C(c3ccc(C)cc3)S1)C(=O)N2 (stereo not drawn) | 5.6 | 22.0 | -0.4 | x | -5.9 | 5.2
O=C(Cc1nnc(NC(=O)Nc2ccccc2)s1)NCc1ccccc1 | 9.3 | 57.9* | x | 0.9 | i | -1.2
Cc1c(C(=O)NCCSCc2cccc(C(F)(F)F)c2)cnn1-c1ccc(F)cc1 | 16.0 | -14.6 | 0.4 | 1.1 | -0.8 | 100.8*
Cc1nc(-c2noc(-c3ccc(Cl)cc3)n2)c(C(F)(F)F)o1 | 7.1 | 13.1 | -1.2 | -2.2 | i | -1.1
COC(=O)C1=C(c2ccc(F)cc2OCc2ccccc2)C[C@@H]2CC[C@H]1N2C(=O)N1CCCC1 | 13.2 | x | 1.2 | 10.3* | -0.4 | 0.0
O=C(CN1C(=O)COc2ccccc21)N1CCN(c2ccccc2F)CC1 | 5.7 | 3.5 | 6.0 | 0.2 | -0.2 | 83.5*
CC(=NNc1ccc2ccccc2n1)c1ccccn1 | x | x | x | -0.1 | x | x
NS(=O)(=O)c1ccc(NC(=S)NCc2ccc3c(c2)OCO3)cc1 | -5.3 | 7.3 | x | 11.8* | -0.4 | -1.5
CCOc1ccc(NC(=S)N2CCC(c3nc4ccccc4[nH]3)CC2)cc1 | -1.4 | 7.8 | -0.9 | 0.7 | -0.6 | 0.1
CN(C)C(=O)Cn1cc(S(=O)(=O)Cc2ccccc2)c2ccccc21 | 1.9 | 59.1* | -1.4 | 1.4 | -1.1 | 0.4
O=C(CSc1nnc(-c2ccccc2)n1Cc1ccccc1)N1CCOCC1 | -1.9 | 6.6 | x | x | -0.4 | 0.8
COc1ccc(CNC(=O)C2CCCN(c3nc4ccccc4o3)C2)c(OC)c1 (stereo not drawn) | 28.5 | 52.6* | x | -0.2 | -0.4 | 0.1
Cc1ccc(C)n1CCN1CCN(S(=O)(=O)c2ccc(F)cc2F)CC1 | 0.8 | 9.6 | x | 0.3 | -0.5 | -1.0
O=C1Nc2cc(C(=O)NCC3CCCO3)ccc2S/C1=C/c1ccccc1F (stereo not drawn) | -3.0 | 54.2* | -1.0 | 1.8 | -0.2 | -1.3
COc1cc(NC(=O)COC(=O)CNC(=O)c2ccc(C)cc2)c(C)cc1[N+](=O)[O-] | 4.3 | 4.0 | x | 0.5 | i | 86.4*
Cc1cc(N/N=C/c2ccncc2)nc2ccccc12 | 8.5 | 32.5 | x | 11.6* | -0.3 | -0.7
O=C(C[C@H]1C=C[C@H](NC(=O)Nc2cc(F)ccc2F)[C@H](CO)O1)NCc1ccc2c(c1)OCO2 | x | x | -0.2 | -6.0 | x | x
O=C(NC(=S)NCc1ccc2c(c1)OCO2)c1ccccc1 | 10.0 | -1.6 | 2.6 | 0.2 | i | 51.7*
O=C(CN1C(=O)COc2ccccc21)NCCCN1CCN(c2ccccc2F)CC1 | -2.0 | -14.4 | -2.3 | 2.3 | i | -1.2
Cc1noc(C)c1C(=O)Nc1cccc2ncccc12 | 3.0 | 53.3* | 0.6 | -0.4 | -0.5 | 1.1
CC1CCCCN1CCCNC(=O)CN1C(=O)CSc2ccc(S(=O)(=O)N3CCOCC3)cc21 (stereo not drawn) | -1.2 | 50.2* | -1.6 | 1.3 | -0.5 | -0.1
C/C(=N\NC(N)=O)c1ccccc1 | -10.8 | 9.6 | x | 0.7 | i | -0.6
COc1ccccc1C=C1SC(=S)NC1=O | -5.5 | x | x | 10.6* | 1.2 | 0.4
CCN(CC(O)CON=C1c2ccccc2-c2ccccc21)S(=O)(=O)c1ccc(C)cc1 (stereo not drawn) | 12.0 | -10.5 | -1.8 | x | -0.2 | 6.9
CC(=O)c1cccc(NC(=O)NCc2ccc3c(c2)OCO3)c1 | 4.2 | 10.1 | -2.7 | 0.7 | i | -0.2
CCCCNCCOCCOc1ccc(C)cc1Br | 4.3 | -3.9 | -5.8 | x | -1.6 | -1.0
C[C@H]1CN([C@@H](C)CO)S(=O)(=O)c2ccc(-c3ccncc3)cc2O[C@@H]1CN(C)Cc1ccc(Oc2ccccc2)cc1 | x | x | 0.4 | 20.1* | x | x
CSc1ncccc1C(=O)NCC1CCCCC1 | 1.0 | 51.3* | 2.5 | 1.3 | i | 1.2
CN1/C(=C\C(=O)c2cccs2)C(C)(C)c2ccccc21 | 3.6 | 4.3 | x | x | -0.3 | 153.5*
O=C1Nc2cc(C(=O)NCCCN3CCOCC3)ccc2S/C1=C/c1cccc(Cl)c1 | -1.0 | 18.2 | -1.2 | 0.8 | -0.2 | -1.6

Compound activity (PubChem)
